Assay results as given in PubChem BioAssay AID1159580 (chemical genetic matrix, 2015).
The whole screen tested about 5,500 compounds, of which about 2,000 (36%) were called active. Inconclusive results (about 18%) are left out. Cut-off read from the data, not from the text of the source: active = normalized growth mostly below about 0.91 (no sharp cut-off); inconclusive = no clear call, values can overlap the other calls; inactive = mostly above about 0.92. The list shows a part of the results.

Assay: chemical genetic growth profiling, strain panel (AID 1159580);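 note: tested at 20 µM; growth read once vehicle control cultures reached saturation at 30 °C; 1 = growth at the plate median or of vehicle wells; lower values mean less growth of the strain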
Details: S. cerevisiae deletion strains, growth OD

Measured: normalized growth

COc1cc2ccc(=O)oc2c(OC)c1OC
inactive: locus YAL021C, strain ccr4, active compounds read low 1 | locus YAL026C, strain drs2, active compounds read low 0.983 | locus YAL030W, strain snc1, active compounds read low 0.98 | locus YBL061C, strain skt5, active compounds read low 0.997 | locus YBR009C, strain hhf1, active compounds read low 0.998 | locus YBR021W, strain FUR4, active compounds read low 0.97 | locus YBR023C, strain chs3, active compounds read low 0.995 | locus YBR171W, strain sec66, active compounds read low 0.974 | locus YBR229C, strain ROT2, active compounds read low 1.02 | locus YBR231C, strain swc5, active compounds read low 1.02 | locus YBR279W, strain paf1, active compounds read low 0.991 | locus YCL011C, strain gbp2, active compounds read low 0.977 | locus YCL016C, strain dcc1, active compounds read low 0.971 | locus YCL029C, strain bik1, active compounds read low 1.03 | locus YCL069W, strain vba3, active compounds read low 0.975 | locus YCR088W, strain abp1, active compounds read low 0.98 | locus YDL005C, strain med2, active compounds read low 0.977 | locus YDL035C, strain GPR1, active compounds read low 1.04 | locus YDL040C, strain nat1, active compounds read low 0.978 | locus YDL074C, strain BRE1, active compounds read low 1.03 | locus YDL101C, strain DUN1, active compounds read low 1.02 | locus YDL134C, strain PPH21, active compounds read low 1.02 | locus YDL185W, strain tfp1, active compounds read low 1.03 | locus YDL192W, strain arf1, active compounds read low 1.01 | locus YDR001C, strain nth1, active compounds read low 1 | locus YDR069C, strain doa4, active compounds read low 0.99 | locus YDR101C, strain arx1, active compounds read low 1 | locus YDR137W, strain rgp1, active compounds read low 0.997 | locus YDR159W, strain sac3, active compounds read low 1.04 | locus YDR162C, strain NBP2, active compounds read low 1.05 | locus YDR195W, strain ref2 0.984 | locus YDR297W, strain sur2, active compounds read low 0.997 | locus YDR318W, strain mcm21, active compounds read low 1.03 | locus YDR334W, strain swr1, active compounds read low 0.98 | locus YDR335W, strain msn5, active compounds read low 0.973 | locus YDR388W, active compounds read low 1.02 | locus YDR392W, strain spt3, active compounds read low 1 | locus YDR502C, strain sam2, active compounds read low 1.02 | locus YEL003W, strain gim4, active compounds read low 0.968 | locus YEL037C, strain rad23, active compounds read low 0.987 | locus YEL061C, strain CIN8 (second series), active compounds read low 0.996 | locus YER015W, strain faa2, active compounds read low 0.995 | locus YER016W, strain bim1, active compounds read low 0.959 | locus YER110C, active compounds read low 1.01 | locus YER111C, strain swi4, active compounds read low 0.979 | locus YER155C, strain BEM2 (second series), active compounds read low 0.982 | locus YER155C, strain BEM2, active compounds read low 1 | locus YER167W, strain BCK2, active compounds read low 1.02 | locus YFR010W, strain ubp6, active compounds read low 1.01 | locus YGL078C, strain dbp3, active compounds read low 1.04 | locus YGL086W, strain mad1, active compounds read low 1 | locus YGL167C, strain pmr1, active compounds read low 0.983 | locus YGL173C, strain kem1, active compounds read low 0.956 | locus YGL227W, strain vid30, active compounds read low 0.976 | locus YGL240W, strain doc1, active compounds read low 0.985 | locus YGL248W, strain PDE1, active compounds read low 1.03 | locus YGL253W, strain hxk2, active compounds read low 0.992 | locus YGR135W, strain pre9, active compounds read low 1.04 | locus YGR229C, strain SMI1, active compounds read low 1.01 | locus YGR252W, strain gcn5, active compounds read low 1 | locus YHR013C, strain ard1, active compounds read low 0.953 | locus YHR027C, strain rpn1, active compounds read low 0.996 | locus YHR079C, strain IRE1 (second series), active compounds read low 1.01 | locus YHR094C, strain hxt1, active compounds read low 1.02 | locus YHR129C, strain ARP1, active compounds read low 1.01 | locus YHR142W, strain chs7, active compounds read low 0.951 | locus YHR200W, strain rpn10, active compounds read low 1.02 | locus YIL066C, strain RNR3, active compounds read low 1.03 | locus YIL073C, strain SPO22, active compounds read low 1.07 | locus YIL125W, strain kgd1, active compounds read low 1.01 | locus YIR030C, strain dcg1, active compounds read low 1.02 | locus YJL092W, strain hpr5, active compounds read low 0.967 | locus YJL095W, strain BCK1 (second series), active compounds read low 0.978 | locus YJL095W, strain BCK1, active compounds read low 1.02 | locus YJL115W, strain asf1, active compounds read low 0.987 | locus YJL129C, strain trk1, active compounds read low 0.961 | locus YJL134W, strain LCB3, active compounds read low 1.01 | locus YJL154C, strain vps35, active compounds read low 0.979 | locus YJL164C, strain tpk1, active compounds read low 0.991 | locus YJL166W, strain qcr8, active compounds read low 0.978 | locus YJL168C, strain set2, active compounds read low 1.02 | locus YJL187C, strain SWE1 (second series), active compounds read low 1.02 | locus YKL009W, strain mrt4, active compounds read low 1.07 | locus YKL068W, active compounds read low 0.996 | locus YKL085W, strain MDH1 (second series), active compounds read low 1.01 | locus YKL085W, strain MDH1, active compounds read low 1.01 | locus YKL160W, strain elf1, active compounds read low 0.965 | locus YKL190W, strain CNB1, active compounds read low 1.01 | locus YKR001C, strain vps1, active compounds read low 0.992 | locus YKR026C, strain gcn3, active compounds read low 1 | locus YKR091W, strain srl3, active compounds read low 0.964 | locus YLL001W, strain dnm1, active compounds read low 0.987 | locus YLL026W, active compounds read low 0.992 | locus YLL041C, strain sdh2, active compounds read low 0.979 | locus YLR027C, strain aat2, active compounds read low 0.987 | locus YLR039C, strain RIC1, active compounds read low 1.07 | locus YLR058C, strain SHM2, active compounds read low 1.04 | locus YLR102C, strain apc9, active compounds read low 1.02 | locus YLR221C, strain rsa3, active compounds read low 1.02 | locus YLR258W, strain gsy2, active compounds read low 0.992 | locus YLR262C, strain YPT6 (second series), active compounds read low 1 | locus YLR268W, strain sec22, active compounds read low 1.03 | locus YLR320W, strain mms22, active compounds read low 1.02 | locus YLR342W, strain FKS1, active compounds read low 0.979 | locus YLR357W, strain rsc2, active compounds read low 0.964 | locus YLR370C, strain arc18, active compounds read low 0.979 | locus YLR371W, strain rom2, active compounds read low 1.01 | locus YLR384C, strain iki3, active compounds read low 0.991 | locus YLR418C, strain cdc73, active compounds read low 1.03 | locus YML016C, strain PPZ1, active compounds read low 1.03 | locus YML032C, strain rad52, active compounds read low 0.996 | locus YML120C, strain ndi1, active compounds read low 0.979 | locus YML124C, strain tub3, active compounds read low 1.02 | locus YMR058W, strain fet3, active compounds read low 0.974 | locus YMR078C, strain ctf18, active compounds read low 1.02 | locus YMR125W, strain sto1, active compounds read low 0.976 | locus YMR129W, active compounds read low 0.991 | locus YMR205C, strain PFK2, active compounds read low 0.995 | locus YMR223W, strain ubp8, active compounds read low 0.999 | locus YMR231W, strain pep5, active compounds read low 0.98 | locus YMR307W, strain GAS1, active compounds read low 1.07 | locus YNL067W, strain RPL9B, active compounds read low 1.02 | locus YNL071W, strain lat1, active compounds read low 0.999 | locus YNL153C, strain GIM3, active compounds read low 1.02 | locus YNL209W, strain ssb2, active compounds read low 0.976 | locus YNL233W, strain BNI4, active compounds read low 1.01 | locus YNL248C, strain rpa49, active compounds read low 0.962 | locus YNL250W, strain rad50, active compounds read low 1.03 | locus YNL271C, strain bni1, active compounds read low 1.02 | locus YNL298W, strain CLA4, active compounds read low 0.999 | locus YNL307C, strain MCK1, active compounds read low 1.03 | locus YNL322C, strain KRE1 (second series), active compounds read low 0.971 | locus YNL322C, strain KRE1, active compounds read low 1.02 | locus YNR049C, strain mso1, active compounds read low 0.954 | locus YNR052C, strain pop2, active compounds read low 1.02 | locus YOL006C, strain TOP1, active compounds read low 1.06 | locus YOL012C, strain htz1 1.05 | locus YOL147C, strain pex11, active compounds read low 1.01 | locus YOR001W, strain rrp6, active compounds read low 1.02 | locus YOR061W, strain CKA2, active compounds read low 1.04 | locus YOR069W, strain VPS5, active compounds read low 1.01 | locus YOR070C, strain gyp1, active compounds read low 0.994 | locus YOR080W, strain dia2, active compounds read low 0.968 | locus YOR083W, strain WHI5, active compounds read low 0.952 | locus YOR106W, strain vam3, active compounds read low 0.969 | locus YOR136W, strain idh2, active compounds read low 1.03 | locus YOR144C, strain elg1, active compounds read low 1.02 | locus YOR184W, strain ser1, active compounds read low 1.04 | locus YOR265W, strain rbl2, active compounds read low 0.994 | locus YOR270C, strain vph1, active compounds read low 0.957 | locus YOR290C, strain snf2, active compounds read low 0.964 | locus YOR316C, strain cot1, active compounds read low 1.02 | locus YPL051W, strain arl3, active compounds read low 0.982 | locus YPL078C, strain atp4, active compounds read low 0.966 | locus YPL106C, strain sse1, active compounds read low 0.977 | locus YPL240C, strain hsp82, active compounds read low 0.986 | locus YPR119W, strain clb2, active compounds read low 1.01 | locus YPR141C, strain kar3, active compounds read low 1.02 | locus YPR163C, strain tif3, active compounds read low 1.03 | locus YPR167C, strain met16, active compounds read low 1.04 | strain wtn01, active compounds read low 1.02
